We go through 20 compounds from PubChem BioAssay AID488809 (Broad Institute, 2010).

Potency and affinity values are given separately. Records with an inconclusive call do not appear. Values without a mark were called inactive. The rule behind the calls is not given here.

This experiment can be described thus: cytotoxicity in NIH-3T3 fibroblasts, dose response, cytotoxicity control for antifungal drug resistance project, cell-based, Alamar Blue, fluconazole, dry powder (AID 488809). To be noted: NIH-3T3 fibroblasts + fluconazole, Alamar Blue viability, 48 h; series mostly up to 26 µM; activity change, negative = toxicity: at the top concentration. On the technique in general: Alamar Blue is a resazurin reagent that responds to reducing activity.
As for `COC(=O)Cn1nc(-c2ccccc2)c2cc(Cl)ccc21`, the “activity change, negative = toxicity” value is -27.8%.
Regarding `COC(=O)Cn1nc(-c2ccc(Cl)cc2)c2ccccc21`, the “activity change, negative = toxicity” value was -3.6%.
The result for `CCCCNC(=O)N1CCN(c2ccnc3cc(Cl)ccc23)CC1` reads -26.3%; that for `O=C(c1ccccc1)N1CCN(c2ccnc3cc(Cl)ccc23)CC1`, -29.5%; that for `Cc1ccc(C(=O)N2CCN(c3ccnc4cc(Cl)ccc34)CC2)cc1`, -43.6%.
In the case of `O=C(Cn1c2ccccc2c2nc3n(c(=O)c21)CCS3)NCCc1ccc(Cl)cc1` it was -24.4%; in that of `O=c1c2[nH]c3ccccc3c2nc2n1CCS2`, -20.2%.
The result for `Cc1nn(S(C)(=O)=O)c2ccccc12` reads -23.7%; that for `O=C(Cn1nc(-c2ccccc2)c2cc(Cl)ccc21)N1CCOCC1`, -33%; that for `CCCNC(=O)Cn1nc(-c2ccccc2)c2ccccc21`, -10.7%.
Turning to `O=C(Cn1nc(C(=O)N2CCCCC2)c2ccccc21)N1CCOCC1`, the “activity change, negative = toxicity” value was -21.6%.
The result for `O=C(c1ccc(Cl)cc1)N1CCN(c2ccccn2)CC1` reads -27.1%.
Take `O=C(O)c1c2ccccc2nn1Cc1ccc(Cl)cc1`: the “activity change, negative = toxicity” value is -10.5%.
The result for `O=C(O)c1nn(Cc2ccc(Cl)cc2)c2ccccc12` reads -16%; that for `O=C(c1ccc(Cl)cc1)N1CCN(c2ccc(Cl)cc2)CC1`, -4.29%; that for `CC1CCN(C(=O)Cn2c3ccccc3c3nc4n(c(=O)c32)CCS4)CC1`, -29.2%.
The result for `COC(=O)Cn1nc(-c2ccccc2)c2ccccc21` reads -21.6%; that for `COC(=O)Cn1nc(C)c2ccccc21`, -27.1%.
The result for `COc1ccc2c(c1)c1nc3n(c(=O)c1n2CC(=O)N1CCC(C)CC1)CCS3` reads 15.5% [at 2.6 µM]; that for `O=C(Cn1c2ccccc2c2nc3n(c(=O)c21)CCCS3)c1ccc(F)cc1`, -25.7%.
